Measured values: PubChem BioAssay (NCATS)
Inconclusive results are not listed. Entries that show only a call come without a potency. Activity calls are given as the source filed them. The call rests on the fitted dose curve; in most records, active means well fitted inhibition curve with a large enough effect; inconclusive means small, poorly fitted or top-dose-only effect; inactive means flat fitted curve, though single readings scatter.

Tested on: astro (control astrocytes)
Assay: Drug repurposing screens with cells derived from glioblastoma tumor samples (AID 1345199); further: nearly all actives have a fitted effect of over 40% in size
Settings: viability, ATP luminescence, 48 h; series mostly up to 45.9 µM
Outline: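 Four patient lines of CD133+ GBM neurospheres were screened at several concentrations; hits were retested in those lines plus three slower-growing GBM lines, using 48-hour treatment and ATP-based viability.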
Potency means the concentration at half of the fitted maximal effect.

SMILES	Potency
CN=C(N)NCCC[C@H](N)C(=O)O	inactive
NCc1ccccc1Sc1ccccc1CO	inactive
O=C1OC2(c3ccccc31)c1cc(Br)c(O)c(Br)c1Oc1c2cc(Br)c(O)c1Br	inactive
O=C(O)CCC(=O)Nc1ccc(S(=O)(=O)Nc2nccs2)cc1	inactive
O=C(NCCc1c[nH]c2ccccc12)c1cccnc1	inactive
COc1ccc(/C=N/NC(=O)c2ccncc2)cc1OC	inactive
CC(=O)O[C@H]1C[C@@H]2CC[C@@H]3[C@H](CC[C@@]4(C)[C@H]3C[C@H]([N+]3(C)CCCCC3)[C@@H]4OC(C)=O)[C@@]2(C)C[C@@H]1N1CCCCC1	inactive
O=C1C(=O)c2ccccc2C(O)=C1C1CCC(c2ccc(Cl)cc2)CC1 (stereo not drawn)	12.6 µM (active)
CCN(CC)CCOc1ccc2c(c1)C(=O)c1cc(OCCN(CC)CC)ccc1-2	inactive
NC(=O)C1(N2CCCCC2)CCN(CCCC(=O)c2ccc(F)cc2)CC1	inactive
O=C(Nc1cccc(C2=NCCN2)c1)Nc1cccc(C2=NCCN2)c1	inactive
COc1cc(C(=O)N2CCCCCCC2)cc(OC)c1OC	inactive
Cc1c(-c2ccccc2)oc2c(C(=O)OCCN3CCCCC3)cccc2c1=O	inactive
CC(=O)Nc1ncc([N+](=O)[O-])s1	inactive
CCCCC(CC)COC(=O)/C=C/c1ccc(OC)cc1 (stereo not drawn)	inactive
CCCc1ncc(C[n+]2ccccc2C)c(N)n1	inactive
CCCCCCCCCCCCOCCOCCOCCOCCOCCOCCOCCOCCOCCO	3.16 µM (active)
CCN(CC)CCOC(=O)C1(c2ccccc2)CCCC1	inactive
CCCCCCCCCCCCCC[N+](C)(C)Cc1ccccc1	12.6 µM (active)

SMILES	Potency
NC(=S)N/N=C/c1cccnc1	inactive
N=C(N)N1CCc2ccccc2C1	inactive
CC(=O)O[C@]1(C(C)=O)CC[C@H]2[C@@H]3C=C(C)C4=CC(=O)CC[C@]4(C)[C@H]3CC[C@@]21C	inactive
C=CCN1CCc2nc(N)sc2CC1	inactive
CCN(CC)CCOc1ccccc1C(=O)CCc1ccccc1	inactive
COc1cc(N)c(Cl)cc1C(=O)NC1CCN(Cc2ccccc2)CC1	inactive
NC(N)=NN=C(/C=C/c1ccc([N+](=O)[O-])o1)/C=C/c1ccc([N+](=O)[O-])o1	22.4 µM (active)
CC(=O)N[C@@H](CCC(=O)O)C(=O)O	inactive
NS(=O)(=O)c1cc(C(=O)O)cc(N2CCCC2)c1Oc1ccccc1	inactive
CCCCN=C(N)N=C(N)N	inactive
CCCN(CCc1cccs1)[C@H]1CCc2c(O)cccc2C1	inactive
C/C=C/C=N/NC(=O)c1ccncc1	inactive
O=C(Oc1cccc2cccnc12)c1ccccc1	inactive
OC1C(O)C(O)C(O)C(O)C1O (stereo not drawn)	inactive
CC(C)=CCOc1ccc(/C=C/C(=O)c2ccc(OCC=C(C)C)cc2OCC(=O)O)cc1	31.6 µM (active)
CO[C@H]1C=CO[C@@]2(C)Oc3c(C)c(O)c4c(O)c(c(/C=N/N5CCN(C)CC5)c(O)c4c3C2=O)NC(=O)/C(C)=C\C=C[C@H](C)[C@H](O)[C@@H](C)[C@@H](O)[C@@H](C)[C@H](OC(C)=O)[C@@H]1C	31.6 µM (active)
C[N+]1(C)CCC(=C(c2ccccc2)c2ccccc2)CC1	inactive
Cc1cc2c(OCC(CNC(C)(C)C)OC(=O)c3ccccc3)cccc2[nH]1 (stereo not drawn)	inactive
CO[C@]12C[C@@H](COC(=O)c3cncc(Br)c3)CN(C)[C@@H]1Cc1cn(C)c3cccc2c13	inactive
